Where a name gives a salt, the structure may show the parent alone.
Columns and labels:
Conditions in all cases: incubation time: 27 h, anaerobic, 37 °C;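 for the amine columns active = adjusted P below 0.05 in both replicates with a change the same way and a mean fold change under 0.8 or over 1.25; inactive = the rest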
[1] = test system: Clostridium sporogenes DSM 1664; test: growth (OD595) fold change vs plate DMSO controls (fold change (ratio)); higher = more growth
Outline: (§1)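 Anaerobic mGAM cultures in 96-well plates were grown for 27 h at 37 °C, and absorbance was then read at 595 nm. After blank and compound background correction with 20 µM compound solutions in water, a calibration factor of 5 gave OD. Growth is the fold change relative to the median of each plate's DMSO controls. Values are means of 2 biological replicates, with fold changes above 1.5 set to NA.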

[2] = test system: Escherichia coli IAI1; test: as above
Outline: as §1

[3] = test system: Klebsiella aerogenes DSM 30053; test: as above
Outline: as §1

[4] = test system: Ruminococcus gnavus DSM 108212; test: as above
Outline: as §1

[5] = test system: Klebsiella aerogenes DSM 30053; test: fold change of Histamine concentration vs plate DMSO controls (fold change (ratio)); higher = more amine produced, active = hit call of the paper (significant change in both replicates, either direction)
Outline: (§2)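 In 80 µL wells, cultures of four gut bacterial strains in mGAM started at OD 0.1 before a 1:1 dilution and grew anaerobically at 37 °C for 27 h. Compounds were added to 20 µM final, except sweeteners at 50 µM final. After extraction of whole cultures with cold acetonitrile/methanol plus 0.1% formic acid and centrifugation, amines were measured by LC–triple-quadrupole MS in dynamic MRM mode against external calibration curves, with within-batch drift correction. Values give fold change over DMSO controls on the same plate, averaged across 2 biological replicates.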

[6] = test system: Clostridium sporogenes DSM 1664; test: fold change of Tryptamine concentration vs plate DMSO controls (fold change (ratio)); higher = more amine produced, active = hit call of the paper (significant change in both replicates, either direction)
Outline: as §2

[7] = test system: Ruminococcus gnavus DSM 108212; test: as above
Outline: as §2

[8] = test system: Escherichia coli IAI1; test: fold change of Putrescine concentration vs plate DMSO controls (fold change (ratio)); higher = more amine produced, active = hit call of the paper (significant change in both replicates, either direction)
Outline: as §2

[9] = test system: Klebsiella aerogenes DSM 30053; test: as above
Outline: as §2

[10] = test system: Escherichia coli IAI1; test: fold change of Cadaverine concentration vs plate DMSO controls (fold change (ratio)); higher = more amine produced, active = hit call of the paper (significant change in both replicates, either direction)
Outline: as §2

[11] = test system: Klebsiella aerogenes DSM 30053; test: as above
Outline: as §2

[12] = test system: Ruminococcus gnavus DSM 108212; test: fold change of 2-Phenylethylamine concentration vs plate DMSO controls (fold change (ratio)); higher = more amine produced, active = hit call of the paper (significant change in both replicates, either direction)
Outline: as §2

SMILES	growth [1]	growth [2]	growth [3]	growth [4]	fold change of Histamine concentration [5]	fold change of Tryptamine concentration [6]	fold change of Tryptamine concentration [7]	fold change of Putrescine concentration [8]	fold change of Putrescine concentration [9]	fold change of Cadaverine concentration [10]	fold change of Cadaverine concentration [11]	fold change of 2-Phenylethylamine concentration [12]
CC1COc2ccccc2N1C(=O)C(Cl)Cl (configuration not stated) (20 µM)	0.957	1.02	1.02	0.965	1.02 (inactive)	1.02 (inactive)	1.06 (inactive)	0.986 (inactive)	0.941 (inactive)	1.04 (inactive)	1.05 (inactive)	1.11 (inactive)
O=C1NCN(c2ccccc2)C12CCN(CCCC(c1ccc(F)cc1)c1ccc(F)cc1)CC2 [Fluspirilene] (20 µM)	0.921	0.951	1.01	1.01	0.981 (inactive)	0.959 (inactive)	0.814 (inactive)	0.996 (inactive)	0.994 (inactive)	1.02 (inactive)	0.995 (inactive)	0.884 (inactive)
CC(C)(CO)[C@@H](O)C(=O)NCCCO [(D)-Panthenol] (20 µM)	0.885	0.982	1.05	1.15	1.02 (inactive)	0.993 (inactive)	0.956 (inactive)	0.964 (inactive)	1.01 (inactive)	1 (inactive)	0.996 (inactive)	0.999 (inactive)
CCN1CC(CCN2CCOCC2)C(c2ccccc2)(c2ccccc2)C1=O (configuration not stated) [Doxapram hydrochloride] (20 µM)	1.01	0.969	0.996	0.884	0.932 (inactive)	1.09 (inactive)	1.07 (inactive)	0.977 (inactive)	0.978 (inactive)	1.01 (inactive)	1.02 (inactive)	1.08 (inactive)
Cn1ccnc1S [Methimazole] (20 µM)	1.17	1.11	0.998	1.13	1.04 (inactive)	0.989 (inactive)	0.998 (inactive)	1.17 (inactive)	1 (inactive)	0.976 (inactive)	0.984 (inactive)	0.993 (inactive)
OCCN1CCN(CCCN2c3ccccc3Sc3ccc(Cl)cc32)CC1 [Perphenazine] (20 µM)	1.05	0.856	0.838	0.94	1.07 (inactive)	0.999 (inactive)	0.897 (inactive)	1.02 (inactive)	1.02 (inactive)	1.01 (inactive)	0.999 (inactive)	0.892 (inactive)
CCCCCCCC/C=C\CCCCCCCC(N)=O [Oleamide] (20 µM)	0.884	0.989	1.01	0.968	0.969 (inactive)	1.01 (inactive)	0.895 (inactive)	1.02 (inactive)	1.01 (inactive)	1.06 (inactive)	1 (inactive)	0.862 (inactive)
CCN(CC)CCOCCOC(=O)C1(c2ccccc2)CCCC1 [Carbetapentane citrate] (20 µM)	1.08	1	0.996	0.743	0.992 (inactive)	1.02 (inactive)	0.995 (inactive)	0.958 (inactive)	0.996 (inactive)	0.988 (inactive)	0.993 (inactive)	0.979 (inactive)
Oc1ncnc2[nH]ncc12 [Allopurinol] (20 µM)	1.03	0.942	0.974	1.02	1.03 (inactive)	1.04 (inactive)	1.01 (inactive)	1.09 (inactive)	1 (inactive)	1.01 (inactive)	1.01 (inactive)	1.02 (inactive)
CC(N/C(=N\C#N)Nc1ccncc1)C(C)(C)C (configuration not stated) [Pinacidil monohydrate] (20 µM)	0.925	1	0.98	1.13	1.08 (inactive)	0.982 (inactive)	1.09 (inactive)	1 (inactive)	1 (inactive)	1.04 (inactive)	0.981 (inactive)	1.1 (inactive)
CN1C(=O)CC(c2ccccc2)C1=O (configuration not stated) [Phensuximide] (20 µM)	0.976	1.28	0.996	1.05	1.04 (inactive)	1.03 (inactive)	1.03 (inactive)	1.21 (inactive)	1.01 (inactive)	1.01 (inactive)	0.989 (inactive)	1.02 (inactive)
CN(C)c1ccc2nc3ccc(=[N+](C)C)cc-3sc2c1 [Methylene blue] (20 µM)	0.774	0.466	0.42	0.00745	0.942 (inactive)	0.998 (inactive)	1.02 (inactive)	0.965 (inactive)	0.928 (inactive)	0.941 (inactive)	0.989 (inactive)	1.09 (inactive)
CCN(CC)CCOC(=O)C1(C2CCCCC2)CCCCC1 [Dicyclomine hydrochloride] (20 µM)	0.883	0.966	0.998	0.659	1.01 (inactive)	0.991 (inactive)	0.845 (inactive)	0.988 (inactive)	1.01 (inactive)	1 (inactive)	1 (inactive)	0.815 (inactive)
Cc1ccc(C)c(OCCCC(C)(C)C(=O)O)c1 [Gemfibrozil] (20 µM)	1.11	1.01	1.07	0.931	1.02 (inactive)	1.01 (inactive)	1.05 (inactive)	0.995 (inactive)	1.02 (inactive)	0.968 (inactive)	0.994 (inactive)	1.03 (inactive)
O=C(O)c1ccccc1OP(=O)(O)O [Fosfosal] (20 µM)	0.91	1.01	1.01	1.17	0.997 (inactive)	1.05 (inactive)	1.03 (inactive)	0.942 (inactive)	1 (inactive)	0.995 (inactive)	0.995 (inactive)	1.04 (inactive)
CCN(CC)C(C)CN1c2ccccc2Sc2ccccc21 (configuration not stated) [Ethopropazine hydrochloride] (20 µM)	1.04	0.975	0.954	0.823	1.01 (inactive)	1.03 (inactive)	0.928 (inactive)	1.05 (inactive)	1 (inactive)	1.04 (inactive)	0.992 (inactive)	0.984 (inactive)
CC(=O)Oc1c(C)cccc1C(=O)O [Cresopirine] (20 µM)	1.04	0.974	1.03	0.935	0.972 (inactive)	1.06 (inactive)	0.962 (inactive)	0.977 (inactive)	1.02 (inactive)	0.998 (inactive)	1.01 (inactive)	0.945 (inactive)
COc1ccc(-c2noc(CC(=O)O)c2-c2ccc(OC)cc2)cc1 [Mofezolac] (20 µM)	0.876	1.01	1	1.21	1.05 (inactive)	0.988 (inactive)	0.979 (inactive)	1.03 (inactive)	1 (inactive)	0.987 (inactive)	0.993 (inactive)	0.96 (inactive)
Nc1ccc(O)c(C(=O)O)c1 [Mesalamine] (20 µM)	0.832	0.983	0.985	0.924	1.06 (inactive)	1.02 (inactive)	1.01 (inactive)	0.957 (inactive)	1.01 (inactive)	0.97 (inactive)	0.98 (inactive)	1.04 (inactive)
NC[C@@H]1O[C@H](O[C@H]2[C@@H](O)[C@H](O[C@@H]3[C@@H](O)[C@H](N)C[C@H](N)[C@H]3O[C@H]3O[C@H](CN)[C@@H](O)[C@H](O)[C@H]3N)O[C@@H]2CO)[C@H](N)[C@@H](O)[C@@H]1O [Neomycin sulfate] (20 µM)	0.902	0.997	1.02	0.938	0.893 (inactive)	1.16 (inactive)	1.08 (inactive)	0.954 (inactive)	0.966 (inactive)	0.897 (inactive)	1.02 (inactive)	1.11 (inactive)
COc1ccc(CN(CCN(C)C)c2ccccn2)cc1 [Pyrilamine maleate] (20 µM)	1.02	0.962	0.981	0.868	1.02 (inactive)	1.02 (inactive)	1.02 (inactive)	0.811 (inactive)	1.07 (inactive)	1.57 (active)	1.04 (inactive)	0.963 (inactive)

— the supplement of paper PMC12494721
